Measured values taken from PubChem BioAssay AID493034 (The Scripps Research Institute Molecular Screening Center, 2011).
Hit rate of the full screen: of about 2,400 compounds, about 2,200 (92%) were called active.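 How the source made its calls: active means mean inhibition over triplicate runs exceeds the cutoff derived for the earlier primary screen (cut at about 25% in these data); inactive means the rest.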 So high a share suggests a set chosen from earlier hits. This is one part of the list.

Target: Platelet-activating factor acetylhydrolase IB subunit alpha2 (Homo sapiens) (UniProt P68402)
Experiment: inhibition of human PAFAH1B2 catalytic subunit – biochemical, fluorescence polarization, FP-rhodamine probe, triplicate, confirmation (AID 493034);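 further: 0% = enzyme with DMSO and 100% = wells lacking PAFAH1B2 protein; inhibitors lower polarization by leaving the probe unbound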
Details: recombinant PAFAH1B2, FP-rhodamine probe fluorescence polarization; at 3.39 µM; active compounds read high

Platelet-activating factor acetylhydrolase IB subunit alpha2 (Homo sapiens), sequence (P68402 whole entry, looked up): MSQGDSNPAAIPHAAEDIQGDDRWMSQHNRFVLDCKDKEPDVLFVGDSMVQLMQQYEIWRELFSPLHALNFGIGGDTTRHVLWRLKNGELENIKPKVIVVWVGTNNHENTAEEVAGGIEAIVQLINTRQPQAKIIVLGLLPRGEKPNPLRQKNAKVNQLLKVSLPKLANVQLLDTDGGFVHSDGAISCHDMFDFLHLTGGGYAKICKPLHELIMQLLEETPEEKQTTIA

inhibition, active:
N#CC(=C1C=CC(=NO)C(Cl)=C1)c1ccc(Cl)cc1 29.9%, CCc1ccc(-c2cc(C(=O)Nn3cnnc3)c3ccccc3n2)cc1 30.2%, Nc1nc(-c2ccc(Br)cc2)cs1 92.3%, O=C(Oc1ccc(OC(=O)c2ccco2)c(S(=O)(=O)c2ccc(Br)cc2)c1)c1ccco1 34%, COc1ccc(NC(=O)Nc2cccc3c2O[C@H](CN(C)C(=O)Nc2ccc(C(F)(F)F)cc2)[C@@H](C)CN([C@H](C)CO)C3=O)cc1 56.9%, CCCCN(CC)C(=O)Cc1c(C(=O)O)[nH]c2ccc(Cl)cc12 41.1%, Cc1ccc(S(=O)(=O)N2[C@@H](c3ccc(Cl)cc3)C(C(=O)O)=CC[C@H]2c2ccc(C(C)C)cc2)cc1 95.9%, COc1ccc(/C=C2\SC(=O)N(CCCC(=O)Nc3cc(Cl)ccc3C(=O)O)C2=O)cc1 40.3%, O=C(O)c1[nH]c2ccccc2c1C(c1cccc(O)c1)c1c(C(=O)O)[nH]c2ccccc12 80.5%, C/C(=N\O)C1/C(=N/O)CC2C1C2(C)C (stereo not drawn) 31.7%, NNC(=S)NC1CCCCCCCCCCC1 47.2%, N#Cc1c(-c2ccccc2)nc(SCC(=O)Nc2ccc(OC(F)(F)Cl)cc2)[nH]c1=O 76.1%, O=C(CCN1C(=O)/C(=C/c2ccccc2F)SC1=S)N[C@@H](CO)Cc1ccccc1 60.2%, O=C(O)c1[nH]c2ccccc2c1C(c1cc(Br)ccc1O)c1c(C(=O)O)[nH]c2ccccc12 89.5%, Cn1cnc2cc(NCc3ccc(Cl)cc3)ccc21 35.2%, O=C(O)C1=C[C@H](c2ccc(C(F)(F)F)cc2)C[C@H](OCc2ccc(CO)cc2)O1 26%, C[C@@H]1CN([C@H](C)CO)C(=O)c2cccc(NC(=O)Nc3ccc(F)cc3)c2O[C@H]1CN(C)C(=O)Nc1ccc(C(F)(F)F)cc1 39.6%, N#Cc1c(-c2ccccc2)nc(SCc2ccc(Cl)cc2)[nH]c1=O 40%, CCOc1ccc2nc(NC(=O)CSc3nc(-c4ccccc4)c(C#N)c(=O)[nH]3)sc2c1 81.7%, O=C(COC(=O)C12CC3CC(CC(Br)(C3)C1)C2)Nc1c(F)cccc1F 35.8%, CC(=O)c1sc(NC(=O)C2(F)C(F)(F)C(F)(F)C(F)(F)C(F)(F)C2(F)F)nc1C 28.6%, O=C(O)CCCN1C(=O)C2C3CC(C2C1=O)C1C(c2ccccc2)c2sc(=O)[nH]c2SC31 (stereo not drawn) 74%, CCN(Cc1ccccc1)c1ccc(/C=N/NS(=O)(=O)c2cccc([N+](=O)[O-])c2)cc1 63.5%, O=C(CN1CCN(S(=O)(=O)c2ccc(Cl)cc2)CC1)c1ccc(O)c(O)c1 33.2%, Cc1cc(N2CCCC2=O)cc(C)c1S(=O)(=O)NCCOc1ccc(C(C)(C)C)cc1 33.7%, C[C@H](CO)N1C[C@H](C)[C@@H](CN(C)C(=O)Nc2ccc(C(F)(F)F)cc2)Oc2c(NC(=O)Nc3ccc4c(c3)OCO4)cccc2C1=O 44.2%, Cc1ccccc1S(=O)(=O)N1[C@@H](c2ccc(Br)cc2)C(C(=O)O)=CC[C@H]1c1ccc(Cl)cc1 83.2%, COc1ccc(NC(=O)N(C)C[C@H]2Oc3c(NC(=O)Nc4ccc(C(F)(F)F)cc4)cccc3C(=O)N([C@H](C)CO)C[C@@H]2C)cc1 28.7%, O=C(O)c1ccccc1C(=O)NCCc1c(C(=O)O)[nH]c2ccc(Cl)cc12 26%, CN(C(=O)Cc1c(C(=O)O)n(C)c2ccccc12)c1ccc(Cl)cc1 41.1%, CC(NC(=O)COC(=O)C12CC3CC(CC(Br)(C3)C1)C2)c1ccccc1 (stereo not drawn) 31%, COc1cc(/C=C2\SC(=S)N(CC(=O)O)C2=O)ccc1OS(=O)(=O)c1ccc(C)cc1 38.1%, CC(C)CC(C(=O)O)N1C(=O)C2C3CC(C2C1=O)C1C(c2ccccc2)c2sc(=O)[nH]c2SC31 (stereo not drawn) 39.3%, O=S(=O)(Nc1ncccn1)c1ccc(NC(=S)NCCc2ccc(Cl)cc2)cc1 36.6%, CN(Cc1ccccc1)C(=O)COC(=O)C12CC3CC(CC(Br)(C3)C1)C2 28.4%, O=[N+]([O-])c1ccc(S(=O)(=O)NNC(=S)NCCc2ccccc2)cc1 38.5%, CC(Sc1ccc(Br)cc1)C(N)=O (stereo not drawn) 27.6%, CC(C)C1Nc2c(O)cc(Cl)c([N+](=O)[O-])c2C2C=CCC21 (stereo not drawn) 39.4%, N#Cc1c(-c2ccccc2)nc(SCC(=O)N(c2ccccc2)c2ccccc2)[nH]c1=O 38.8%, NC(=NCCc1ccc(Cl)cc1)NS(=O)(=O)c1ccc(F)cc1 50.7%, CCOC(=O)C1CCCN(C(=O)Cc2c(C(=O)O)[nH]c3ccccc23)C1 (stereo not drawn) 28.4%, CCN(C(=O)COC(=O)c1cc(NS(=O)(=O)c2ccc(Cl)c([N+](=O)[O-])c2)ccc1O)C1CCCCC1 36.1%, CCOC(=O)Cc1csc(NC(=O)CSc2nc(-c3ccccc3)c(C#N)c(=O)[nH]2)n1 63.6%, CC(Oc1ccc2c(-c3ccccc3)cc(=O)oc2c1)C(=O)NC(Cc1c[nH]c2ccc(O)cc12)C(=O)O (stereo not drawn) 55.9%, O=C(Cc1ccc(Br)cc1)Nc1ncc([N+](=O)[O-])s1 28.4%, Cc1ccc(NC(=O)CN(C)C(=O)c2ccc3[nH]c4c(c3c2)CC(C)CC4)cc1 (stereo not drawn) 47.5%, O=C(O)c1ccn2c(C(=O)c3ccccc3)c(-c3ccccc3)cc2c1 27.1%, Cc1ccc(-n2cccc2/C=C2\C(=N)N3N=C(c4ccco4)SC3=NC2=O)cc1 38.1%, Oc1[nH]c2ccc(Br)cc2c1N=Nc1nn[nH]n1 69.4%, N#Cc1c(N)[nH]c2ccc(Sc3ccccc3)cc12 33.8%

inhibition, inactive:
O=C(O)c1ccc(Cl)c(S(=O)(=O)N(Cc2ccccc2)c2ccc(F)cc2)c1 22.7%, COc1ccc(/C=C\C(=O)CC(O)(c2ccccc2)C(F)(F)F)cc1 (stereo not drawn) 21.6%, Cc1ccc(COc2ccc(/C=N/O)cc2)cc1 22.1%, O=C1N[C@@H](Cc2c[nH]c3ccccc23)COC(=O)[C@@H](Cc2ccc(F)cc2)CC/C=C/C[C@@H]1CC(=O)N(CCO)Cc1ccccc1 21.5%, Cc1ccc(S(=O)(=O)n2oc(=O)c(C3CCCCC3)c2N)cc1 23.5%, CC(=O)N1CCOc2ccc(S(=O)(=O)NCCc3ccc(C)cc3)cc21 23.7%, S=c1[nH]nc(CSCCOc2ccc(Cl)cc2Cl)o1 23.3%, CCC[C@@H]1CCCO[C@@](C(=O)NCc2ccccn2)(C(F)(F)F)C1 20%, COc1ccccc1N1CCN(S(=O)(=O)c2ccc(Cl)cc2)CC1 24.1%, CN(CCc1ccccn1)C(=S)NC(=O)c1ccco1 3.54%, O=S(=O)(c1ccc(Cl)cc1)N1CCCC(C(F)(F)F)C1 (stereo not drawn) 22.5%, CN(C)c1ccsc1C(=O)NNS(=O)(=O)c1ccc(Cl)cc1 17.9%, S=c1[nH]nc(Cc2ccc(Br)cc2)n1/N=C/c1ccc(Cl)cc1 20%, Nc1nn(S(=O)(=O)c2ccccc2)cc1-c1ccc([N+](=O)[O-])cc1 24%, Cc1ccc(OCCC(=O)OCC(=O)NC2CCCC(C)C2C)cc1 (stereo not drawn) 21.5%, O=C(COc1ccc(Cl)cc1)NNC(=O)C(=O)N1CCCCC1 19.2%, CC(=O)N1CCOc2ccc(S(=O)(=O)NCc3ccc(C)cc3)cc21 23.4%, C[C@@H]1COC(=O)[C@H](Cc2ccc(F)cc2)C/C=C\C[C@@H](CC(=O)NCCO)C(=O)N1 22.3%, O=c1[nH]c(NCCO)nc2c1C1(CCCC1)Cc1ccccc1-2 22.6%, O=C1OC(c2ccccc2)=N/C1=C/c1cccc(OC(=O)c2cccs2)c1 15.5%, Cc1ccc(S(=O)(=O)n2nc(-c3cccnc3)nc2N)cc1 23.2%, O=C(CNS(=O)(=O)c1ccccc1)NCC(=O)OCc1ccc(Br)cc1 23.9%, Clc1ccc(COc2cccc(CNCc3ccncc3)c2)cc1 19.2%, O=C(O)COc1ccccc1-c1nc(-c2ccccc2)c(-c2ccccc2)[nH]1 24%, CC(Sc1ccc(Cl)cc1)C(=O)Nc1ccc(S(=O)(=O)N2CCOCC2)cc1 (stereo not drawn) 20%, CC(C)(C)c1ccc(C2=CC(c3ccccc3F)n3ncnc3N2)cc1 (stereo not drawn) 15.1%, CC1CCN(S(=O)(=O)c2cccc(C(=O)N(C)C3CCS(=O)(=O)C3)c2)CC1 (stereo not drawn) 23.7%, CCCCCCCCCCS(=O)(=O)N/N=C/c1ccc([N+](=O)[O-])cc1 20.3%, S=C(NCCc1ccc(Cl)cc1)NC1CCCCC1 22.8%, CCOC(=O)CSc1nnc(NC(=O)CN2CCN(C=O)CC2)s1 3.79%, O=C(Nc1nc2ccc(S(=O)(=O)N3CCCCC3)cc2s1)c1ccncc1 20.7%, Nc1ccc(CSc2ccc(Cl)cc2)cc1 21.7%, Cc1ccc(S(=O)(=O)NC(=O)Nc2nc(-c3ccc(F)c(F)c3)cs2)cc1 9.68%, N#C/C(=C/c1cn[nH]c1-c1ccc(Br)cc1)C(=O)O 20.3%, COc1cccc(/C=N/N2CCN(c3ccc(Cl)cc3)CC2)c1OC 23.6%, COc1ccc(S(=O)(=O)N2CCN(C(=O)[C@@H]3CCC(=O)N3C3OC(=O)c4ccccc43)CC2)cc1 (stereo partly drawn) 22.4%, CCN(C(=O)CSc1nnc(-c2ccc3c(c2)OCO3)o1)C1CCS(=O)(=O)C1 (stereo not drawn) 1.27%, CC(C)(C)NC(=O)C(=O)NNC(=O)COc1ccc(Br)cc1 23.5%
